Bioassay records as filed in PubChem.
PNC assembly inh: High Content Assay for Compounds that inhibit the Assembly of the Perinucleolar Compartment. PC3M PTB-GFP, PNC prevalence imaging, 16 h; active compounds read low. activity change (PNC), negative = inhibition, % at 10 µM. hit rate 3.1% among 140,000. AID 2417, 2010;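 active = readout at or below -70, meaning at least 70% loss of cells showing the perinucleolar compartment, a nuclear body marking cancer cells; inconclusive = readout between -30 and a set limit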
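PC3M cells stably expressing PTB-GFP, 750–1000 cells/well, treated 16 h at 37 °C with compound (23 nl of library stock), in duplicate. After paraformaldehyde fixation and Hoechst stain, imaged at 20x; PNC prevalence scored by image analysis.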
ALDH1A1 inh: qHTS Assay for Inhibitors of Aldehyde Dehydrogenase 1 (ALDH1A1) | Potency, µM (titrated, usually from 75.3 µM), hits mostly inhibitors | hit rate 7.3% among 220,000 | Purified ALDH1A1, NADH fluorescence, propionaldehyde substrate | AID 1030, 2008
Target sequence (P00352 whole entry, looked up): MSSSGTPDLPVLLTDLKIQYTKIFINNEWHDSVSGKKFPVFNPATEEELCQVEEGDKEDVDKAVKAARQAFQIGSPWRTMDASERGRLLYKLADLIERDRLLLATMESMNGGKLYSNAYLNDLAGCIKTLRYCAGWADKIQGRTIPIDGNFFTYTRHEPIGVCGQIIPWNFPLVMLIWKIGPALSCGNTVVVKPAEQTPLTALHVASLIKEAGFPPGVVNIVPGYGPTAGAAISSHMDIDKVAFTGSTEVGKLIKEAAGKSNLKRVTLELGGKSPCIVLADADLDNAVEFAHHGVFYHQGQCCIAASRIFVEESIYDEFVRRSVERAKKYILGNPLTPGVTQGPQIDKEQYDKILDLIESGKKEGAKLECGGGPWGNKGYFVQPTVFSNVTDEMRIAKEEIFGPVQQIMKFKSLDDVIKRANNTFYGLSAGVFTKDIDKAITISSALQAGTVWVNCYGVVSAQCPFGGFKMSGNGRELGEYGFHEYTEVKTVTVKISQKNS
HPGD block: qHTS Assay for Inhibitors of HPGD (15-Hydroxyprostaglandin Dehydrogenase). 15-hydroxyprostaglandin dehydrogenase [NAD(+)] (Homo sapiens), P15428. Potency, µM, actives largely listed as inhibitors. hit rate 4.3% among 150,000. purified HPGD, NADH fluorescence kinetic, PGE2 substrate. AID 894, 2007
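NADH formation kinetics: reaction with 30 uM PGE2 and 1 mM NAD+ (final), 20 nM enzyme, Tris-HCl pH 8 with Tween 20, after 15 min compound preincubation at room temperature. Fluorescence change, last versus first of five reads.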
A number is an active result; n = inactive; u = inconclusive; x = not tested or not shown; [ ] = dose if it differs, or a comment. The list is not random: actives were taken first. Their share in the collection is about 11%. Unless noted, calls come from the whole dose curve; as a rule, active = well fitted inhibition curve with a large enough effect (not every such curve was filed as active); inconclusive = small, poorly fitted or top-dose-only effect, or another doubt; inactive = no such curve, though single readings can be large or run the other way.

SMILES	PNC assembly inh	ALDH1A1 inh	HPGD block
COc1ccc(CSC2=CS(=O)(=O)c3ccccc3N2)cc1	x	n	x
CC(=O)c1cccc(NC(=O)C(OC(=O)c2cccc(S(=O)(=O)N(C)c3ccccc3)c2)c2ccccc2)c1 (configuration not stated)	n	n	n
CCOc1ccc(N2C(=O)CC(N3CCN(C(=O)c4ccco4)CC3)C2=O)cc1 (configuration not stated)	u	8.9µM	n
O=c1cnc2cnc(Nc3ccccc3)nc2n1C1CC1	x	n	x
O=C(c1ccc(Br)cc1)N1CCCC1	n	n	7.9µM
Cn1cc(/C=C2/SC(=O)N(c3ccccc3)C2=O)c2ccccc21	n	n	n
CCc1ccccc1NC(=O)c1nnn(CC(=O)Nc2ccccc2C)c1N	-102.2	n	n
O=S(=O)(Cc1cc(NCc2ccccc2)nc(-c2ccccn2)n1)c1ccccc1	x	n	x
COc1ccc(-c2nnc3sc(COc4ccccc4)nn23)cc1	n	n	n
COC(=O)c1c(NC(=O)CSc2nnnn2-c2ccccc2)sc2c1CCC(C)C2 (configuration not stated)	n	n	n
COc1ccc(O)c(C(c2c(C)[nH][nH]c2=O)c2c(C)[nH][nH]c2=O)c1	x	n	x
COc1cccc2c(SCC(=O)N/N=C/c3ccc(O)cc3O)cc(C)nc12	x	28.2µM	x
CC(C)(C)C(=O)NC(=S)N1CCc2ccccc21	x	11.2µM	x
COC(=O)c1c(NC(=O)CN2CCCc3ccccc32)sc(C)c1C	n	20µM	n
N[C@@](CCc1ccccc1)(C(=O)O)c1ccccc1	x	n[13.5 µM]	n
Cc1ccccc1Cn1nc(C)c(NC(=O)/C=C/c2cnn(C)c2)c1C	-114	n	n
COc1ccc(NC2=C(Cl)C(=O)N(CCc3ccccc3)C2=O)c(OC)c1	n	u	15.8µM
O=C(c1cccc(Br)c1)N1CCN(C(=O)N2CCCCC2)CC1	u	u	n
Cc1nnc(N(C)C(=O)c2ccncc2)s1	x	n	x
Fc1ccc([C@H]2CCNC[C@H]2COc2ccc3c(c2)OCO3)cc1	x	u	n
COc1ccc(C(=O)CSc2nc3ccc([N+](=O)[O-])cc3[nH]2)cc1	n	u	x
Cc1ccc(S(=O)(=O)Nc2ccc(O)c3ncccc23)cc1	x	1.3µM	x
CCOc1ccc(C(=O)Nc2ncccc2Cl)cc1	x	n	x
COc1cc(/C=C2/NC(=O)N(Cc3ccccc3F)C2=O)ccc1O	x	6.31µM	x
CC[N+](C)(CC)CC(O)COCC1COc2ccccc2O1 (configuration not stated)	n	n	n
SMILES	PNC assembly inh	ALDH1A1 inh	HPGD block
COc1ccc(NC(=O)c2cnc(C)cn2)cc1-n1cnnn1	n	n	n
O=C(NC1CCCCC1)c1ccc(Cc2nc3ccccc3[nH]2)cc1	x	n	n
COC(=O)C/C=C\[C@@H](C)[C@@H](/C=N\O[C@@H](C)c1cc(-c2c(C)cc(C)cc2C)no1)OC	x	n[13.5 µM]	x
COc1cccc(C(=O)Nn2c(-c3cccs3)nc3ccccc3c2=O)c1OC	n	n	n
COc1ccc(C(=O)Cc2cc(OC)c(OC)cc2C(=O)c2ccccc2F)cc1OC	x	n	x
Cc1c(-c2cccc(Cl)c2)nc2ccccc2c1C(=O)OC/C(O)=C(\C#N)c1nc2ccccc2[nH]1	x	n	x
COc1ccc(/C(O)=C2\C(=O)C(=O)N(c3cc(C)on3)C2c2ccccc2OC)cc1 (configuration not stated)	n	22.4µM	n
CN(C)N1C(=O)CC(N2CCCCC2)C1=O (configuration not stated)	x	n	x
Cn1c(-c2ccccc2)c(/C=N/NC(=O)c2ccc(O)cc2)c2ccccc21	x	n	x
CCOC(=O)c1sc2ncn(C(C)C(=O)OCC)c(=O)c2c1C (configuration not stated)	u	n	n
S=C(c1ccc(-c2ccc(Cl)cc2Cl)o1)N1CCCCC1	n	14µM	u
Cn1nc(SCC(=O)O)sc1=S	n	n	14.1µM
O=C(O)c1ccc2nc(-c3ccccc3)sc2c1	u	n	n
CCOC1(/N=C(\C)NS(=O)(=O)c2ccc(Cl)cc2)C(C)=CC(=O)C=C1C	x	n	x
Cc1ccc(NS(=O)(=O)c2cc(-c3n[nH]c(=O)c4ccccc34)ccc2C)cc1	n	u	20µM
CCCOC(=O)/C(=C\C=C\c1ccco1)NC(=O)c1ccccc1	x	20µM	x
Cc1ccc(-c2nnn(CC(=O)Nc3nnc(C(C)C)s3)n2)cc1	x	n	x
O=C(O)[C@H](Cc1cc(I)c(O)c(I)c1)C1CCCCC1	x	n[13.5 µM]	n
Cc1c(Cl)cccc1NC(=S)/C(=C(\[O-])c1ccc(Cl)s1)[n+]1ccccc1	u	n	u
CO[C@H]1COC(=O)C/C=C\[C@@H](C)COC(=O)[C@H]2CCCN2C(=O)C/C=C\[C@H]1C	x	n[13.5 µM]	x
COc1cc(CNc2cccc(C(=O)O)c2)cc(Br)c1OCC(=O)NC(C)(C)C	n	n	u
CCOc1ncccc1C(=O)Oc1ccc2c(c1)OCO2	n	n	n
CCOC(=O)CN1C(=O)N[C@@H](c2ccccc2)[C@H](C(=O)OC)[C@H]1C	x	n[13.5 µM]	n
CCCCN(C)CCNC(=O)CCNC(=O)Cn1ccc2ccccc2c1=O	x	n	x
CC12CCC(c3c(C(=O)Nc4nccs4)nn(-c4ccccc4)c31)C2(C)C (configuration not stated)	n	4µM	n
SMILES	PNC assembly inh	ALDH1A1 inh	HPGD block
CCCCNC(=O)c1onc(CSc2ccc(C(C)C)cc2)c1C(=O)O	n	n	10µM
COc1ccc(NS(=O)(=O)c2cc(S(C)(=O)=O)ccc2C)cc1	n	28µM	n
Cc1cc(C)cc(OCc2ccc(C(=O)O)o2)c1	u	n	n
Cc1nn(C)c(C)c1CNC(=O)/C=C/c1ccccc1F	-113.4	n	n
COC(=O)C1=C(C)NC(=O)NC1c1ccsc1 (configuration not stated)	u	n	n
CCC(C)c1ccc(NC(=S)Nc2ccc(OC)c(OC)c2)cc1 (configuration not stated)	n	28µM	n
CN(C(=O)CSc1nnc(-c2cccnc2)n1-c1ccccc1F)C1CCS(=O)(=O)C1 (configuration not stated)	x	n	x
O=C(COC(=O)/C=C/c1cccc(Br)c1)NCCC1=CCCCC1	n	n	n
CCCCC(=O)NNC(=S)NC(=O)c1ccc(C)cc1	x	25.1µM	x
O=C(Nc1cccnc1)OC1CCCC1	x	n	x
Cc1cccc(CNc2cc(-c3ccccc3CN(C)C)ncn2)c1	x	n	n
O=C(CSc1cn(CCNC(=O)c2ccc3ccccc3c2)c2ccccc12)NCc1ccco1	u	u	n
C/C=C\C[C@H](C)[C@H](O)[C@H]1C(=O)N[C@@H](CC)C(=O)N(C)CC(=O)N(C)[C@@H](CC(C)C)C(=O)N[C@@H](C(C)C)C(=O)N(C)[C@@H](CC(C)C)C(=O)N[C@@H](C)C(=O)N[C@@H](C)C(=O)N(C)[C@@H](CC(C)C)C(=O)N(C)[C@@H](CC(C)C)C(=O)N(C)[C@@H](C(C)C)C(=O)N1C	x	n	n
COc1ccc(-n2c(Cc3cccn3C)nnc2SCC(=O)Nc2ccc(Cl)cc2)cc1	u	4µM	n
CC(C)N(C(=O)CSc1nnc(Cc2csc(Nc3ccccc3)n2)o1)C(C)C	x	n	x
O=C(Nc1cccc(F)c1)N1CC[C@@]2(CCCN(C(=O)c3cccc(F)c3)C2)C1	x	n	n
CNc1nc(Nc2ccc(Br)cc2)nc(N)c1[N+](=O)[O-]	n	n	n
